Results filed as inconclusive are left out. Calls of active or inactive are those of the source. Rule for the calls, unless noted: active = hit-call score of the fitted dose curve at least 0.9, where 1 is the maximum; inactive = score below 0.9.

Assay [1] is described as follows: CCTE_Harrill_HTTr_Viability_MCF7: CCTE's 6-hour Cell Viability Assessment for the High-Throughput Transcriptomics (HTTr) Platform, in MCF-7 cells cultured in DMEM + 10% fetal bovine serum, Harrill Lab (AID 2284010). The gist of the method: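 Viability measured through PI dye exclusion by high-content imaging at 6 h post-dosing.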
A short description of assay [2]: CCTE_Harrill_HTTr_Apoptosis_MCF7: CCTE's 6-hour Apoptosis Assessment for the High-Throughput Transcriptomics (HTTr) Platform, in MCF-7 cells cultured in DMEM + 10% fetal bovine serum, Harrill Lab (AID 2284011). In outline: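 MCF-7 (DMEM + 10% FBS), 384-well; 8-pt dilution series, 6 h chemical exposure; caspase-3/7 activation via CellEvent Caspase 3/7 Green, HCI; bidirectional fit vs DMSO.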

Assay [3] has as its system DIO1 (gene 1733). The assay is described as follows: CCTE_GLTED_hDIO1: CCTE's human Deiodinase 1 (DIO1) Inhibition Assay, Great Lakes Toxicology and Ecology Division (GLTED) Lab (AID 2283987; active = hit-call score of the fitted dose curve at least 0.9, where 1 is the maximum;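 note: isolated human DIO1 enzyme in a cell-free setup rather than cells; enzyme activity read as free iodide liberated from substrate via Sandell-Kolthoff colorimetry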). In outline: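 Inhibition of human deiodinase 1 is scored as reduced iodide liberation after a 3 h enzyme–chemical incubation, detected colorimetrically by the Sandell-Kolthoff reaction against DMSO controls.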

Assay [4] is described as follows: CCTE_Shafer_MEA_acute_spike_number: CCTE's Neural Acute Assay for Total Number of Spikes, Shafer Lab (AID 2284008).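 For AC50: curve fitted for decrease in spike count so AC50 reflects inhibitors.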 The gist of the method: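 Read-out is the total spike count over 40 min, expressed as percent change from each well's own pre-treatment baseline and fitted in the loss direction against DMSO. Rat cortical neurons were exposed at 0.03-40 uM on DIV 13 or 15.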

Assay [5] can be described thus: CCTE_Harrill_HTTr_CellCount_MCF7: CCTE's Cell Proliferation Assessment for the High-Throughput Transcriptomics (HTTr) Platform, Harrill Lab (AID 2284012; active = hit-call score of the fitted dose curve at least 0.9, where 1 is the maximum;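 note: count of Hoechst-stained nuclei per well by high-content imaging in MCF-7 cells; cells exposed to compound for six hours; intended direction is loss of nuclei count meaning fewer cells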). The gist of the method:
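Nuclei counting (Hoechst, high content imaging) in MCF-7 after a 6 h treatment at eight concentrations. Activity fitted bidirectionally, DMSO as negative control.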

Assay [6] is described as follows: CCTE_Shafer_MEA_acute_burst_number: CCTE's Neural Acute Assay for Single-Electrode Bursts, Shafer Lab (AID 2284013). The gist of the method:
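Spontaneous network activity of primary rat cortical neurons was recorded extracellularly on microelectrode arrays at 37 C, with 40-min periods before and during exposure to 0.03-40 uM compound on DIV 13 or 15.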

Assay [7] is described as follows: CCTE_Shafer_MEA_acute_burst_duration_mean: CCTE's Neural Acute Assay for Mean Burst Duration, Shafer Lab (AID 2284014).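 Note: hits are decreases in mean burst duration relative to DMSO controls.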 In outline:
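Read-out is the per-well percent change in mean burst duration (first to last spike within a single-electrode burst) between 40-min recordings before and after compound. Cultures were primary rat cortical neurons on MEAs, dosed at 0.03-40 uM on DIV 13 or 15.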

Assay [8] in a line: CCTE_Shafer_MEA_acute_per_burst_spike_number_mean: CCTE's Neural Acute Assay for Average Number of Spikes Per Burst, Shafer Lab (AID 2284015).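 Note: hits are decreases in mean spikes per burst versus baseline.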 In outline: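 Percent change in mean spikes per single-electrode burst is compared between a 40 min baseline and a 40 min recording with compound (0.03-40 uM). Cultures were rat cortical neurons on MEA plates at DIV 13 or 15, recorded at 37 C, with DMSO as the negative control.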

Assay [9] is described as follows: CCTE_Shafer_MEA_acute_interburst_interval_mean: CCTE's Neural Acute Assay for Mean Interburst Interval, Shafer Lab (AID 2284016).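 Note: percent change of mean interburst interval versus each well's own pre-dose baseline; curves fitted for decrease in interburst interval relative to DMSO.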 The gist of the method: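 Percent change in mean single-electrode interburst interval was calculated per well from 40 min recordings before and after compound (0.03-40 uM). Recordings were made at 37 C on rat cortical cultures at DIV 13 or 15, with spikes detected at 8x rms threshold.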

Assay [10] can be described thus: CCTE_Shafer_MEA_acute_burst_percentage_mean: CCTE's Neural Acute Assay for Percentage of Spikes in a Burst, Shafer Lab (AID 2284017).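 For AC50: curve fitted for loss of signal so potency reflects decreased burst percentage.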 The gist of the method:
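Well-level mean burst percentage from a 40-min recording after compound (0.03-40 uM) expressed as percent change from a 40-min baseline at 37C. Cultures: primary rat cortical neurons on MEA, dosed on DIV 13 or 15; fitted downward relative to DMSO.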

Assay [11] is described as follows: CCTE_Shafer_MEA_acute_burst_percentage_std: CCTE's Neural Acute Assay for Standard Deviation of Burst Percentage, Shafer Lab (AID 2284018).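 Note: fitted in the negative direction so actives lower burst percentage SD.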 In outline: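 Value is percent change from baseline in the across-electrode SD of spikes-in-bursts percentage, wells with >/= 10 active electrodes. Acute 40-min exposure to 0.03-40 uM on DIV 13 or 15 rat cortical cultures, recorded at 37 C after 40-min baseline.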

Assay [12] is described as follows: CCTE_Shafer_MEA_acute_per_network_burst_spike_number_mean: CCTE's Neural Acute Assay for Average Number of Spikes in a Network Burst, Shafer Lab (AID 2284019). The gist of the method:
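Read-out is mean spike count per network burst, taken as percent change between a 40-min pre-exposure and a 40-min post-exposure recording per well. Rat primary cortical neurons on MEAs at 37 C, DIV 13 or 15; compounds at 0.03-40 uM.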

Assay [13] is described as follows: CCTE_Shafer_MEA_acute_per_network_burst_spike_number_std: CCTE's Neural Acute Assay for Standard Deviation of Number of Spikes in a Network Burst, Shafer Lab (AID 2284020).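 Note: fitted for decrease in spike-number SD versus DMSO so actives lower it.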 In outline:
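Spontaneous network activity of primary rat cortical neurons is recorded extracellularly before and after a 40-min compound exposure (0.03-40 uM) at 37 C. The endpoint is the well's percent change in burst spike-number SD.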

Assay [14] concerns the target Nucleoli Translocation, AR (gene 367) (UniProt P10275). The assay is described as follows: UPITT_HCI_U2OS_AR_TIF2_Nucleoli_Antagonist: University of Pittsburgh U2OS Androgen Receptor-Transcriptional Intermediary Factor 2 (AR-TIF2) Antagonism High Content Imaging Assay for Nucleoli Translocation (AID 2283997; active = hit-call score of the fitted dose curve at least 0.9, where 1 is the maximum). The gist of the method:
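Measured quantity was AR-RFP fluorescence localized to nucleoli in engineered U2OS cells also bearing TIF2-GFP, acquired on automated high-content imagers. Primary testing used 20 uM compound; actives were confirmed in triplicate wells.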

The target is the same in assay [15]. Briefly: UPITT_HCI_U2OS_AR_TIF2_Nucleoli_Agonist: University of Pittsburgh U2OS Androgen Receptor-Transcriptional Intermediary Factor 2 (AR-TIF2) Agonism High Content Imaging Assay for Nucleoli Translocation (AID 2283998; active = hit-call score of the fitted dose curve at least 0.9, where 1 is the maximum). The gist of the method:
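Readout is red (AR-RFP) fluorescence localized to nucleoli, measured by high-content imaging and analysed for increase relative to DMSO. Compound series spanned 0.195 to 50 uM final in 0.5% DMSO.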

Assay [16] concerns the target Ratio of Nucleoli Translocation and Cytoplasm, AR (gene 367) (UniProt P10275). The assay is described as follows: UPITT_HCI_U2OS_AR_TIF2_Nucleoli_Cytoplasm_Ratio_Agonist: University of Pittsburgh U2OS Androgen Receptor-Transcriptional Intermediary Factor 2 (AR-TIF2) Agonism High Content Imaging Assay for Ratio of Nucleoli Translocation and Cytoplasm (AID 2284000; active = hit-call score of the fitted dose curve at least 0.9, where 1 is the maximum;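 note: hits raise the red nucleolar to cytoplasm ratio above vehicle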). The gist of the method: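 Read-out first: nucleolar-to-cytoplasm ratio of red (AR-RFP) signal, quantified by high-content imaging in U2OS cells co-expressing TIF2-GFP. Activity is scored as signal increase over DMSO. Single-point screening used 20 uM final (0.2% DMSO).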

Chain of Ratio of Nucleoli Translocation and Cytoplasm, AR (gene 367) (P10275 whole entry, looked up): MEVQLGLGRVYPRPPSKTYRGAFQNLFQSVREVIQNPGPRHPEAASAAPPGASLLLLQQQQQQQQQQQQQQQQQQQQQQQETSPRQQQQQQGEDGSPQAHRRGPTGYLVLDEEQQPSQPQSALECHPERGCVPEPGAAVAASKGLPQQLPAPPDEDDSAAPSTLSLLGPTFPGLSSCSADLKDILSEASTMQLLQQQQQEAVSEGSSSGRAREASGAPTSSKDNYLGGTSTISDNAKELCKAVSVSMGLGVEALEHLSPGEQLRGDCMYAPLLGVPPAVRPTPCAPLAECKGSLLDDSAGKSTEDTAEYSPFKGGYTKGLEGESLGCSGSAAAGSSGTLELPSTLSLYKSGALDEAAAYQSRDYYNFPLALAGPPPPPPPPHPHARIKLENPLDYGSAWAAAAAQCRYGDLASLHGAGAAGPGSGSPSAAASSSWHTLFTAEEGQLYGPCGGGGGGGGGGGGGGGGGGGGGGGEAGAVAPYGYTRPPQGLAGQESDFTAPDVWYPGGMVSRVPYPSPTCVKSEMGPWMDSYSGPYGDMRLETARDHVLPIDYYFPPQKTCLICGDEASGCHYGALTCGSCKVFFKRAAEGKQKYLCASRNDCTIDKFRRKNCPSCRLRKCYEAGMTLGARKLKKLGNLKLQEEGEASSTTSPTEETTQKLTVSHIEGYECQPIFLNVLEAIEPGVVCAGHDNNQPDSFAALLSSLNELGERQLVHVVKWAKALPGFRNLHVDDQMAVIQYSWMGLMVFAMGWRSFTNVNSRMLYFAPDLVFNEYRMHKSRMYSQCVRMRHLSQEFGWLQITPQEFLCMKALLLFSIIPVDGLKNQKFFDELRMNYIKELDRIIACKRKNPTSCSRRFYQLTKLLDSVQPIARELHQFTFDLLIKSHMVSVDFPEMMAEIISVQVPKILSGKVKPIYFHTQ
Chain of Nucleoli Translocation, AR (gene 367) (P10275 whole entry, looked up): as above

As to `C=C(c1ccc(C(=O)O)cc1)c1cc2c(cc1C)C(C)(C)CCC2(C)C`, the result in assay [1] and in [2] was inactive.
What is called AC50 is the concentration at which the activity in the assay is half-maximal. As to `CCCCCCCCCCCC`, in assay [3], the AC50 is 84.4 µM (active). Also, the molecule was called inactive in assay [4], in assay [1], in assay [2], in assay [5], in assay [6] and in assay [7]. The molecule was classed as inactive in assay [8], in assay [9], in [10], in [11], in assay [12] and in assay [13].
As to `O=C(NCc1ncc(C(F)(F)F)cc1Cl)c1c(Cl)cccc1Cl`, the call in assay [14], in [15], in assay [16], in assay [1] and in assay [2] was inactive.
Regarding `N=C(N)c1ccc(OCCCCCOc2ccc(C(=N)N)cc2)cc1`, the molecule was classed as inactive in assay [4], in [1], in assay [2], in assay [5], in assay [6] and in assay [7]. For the same molecule, the molecule was classed as inactive in assay [8], in assay [9], in assay [12] and in assay [13]. Also, the half-maximal activity concentration (AC50) in assay [10] was 26.9 µM (active); in [11], 31.8 µM (active).
In the case of `NC(=NCCCCCCN=C(N)/N=C(\N)Nc1ccc(Cl)cc1)/N=C(\N)Nc1ccc(Cl)cc1`, the AC50 was 21.3 µM (active) in assay [3], 16.5 µM (active) in assay [14] and 70 µM (active) in [1]. Moreover, the outcome in assay [15], in assay [16] and in assay [2] was inactive.
For the molecule `CCCCCCc1ccc(N)cc1`, the call in assay [14] and in assay [15] was inactive. In addition, in [16], the AC50 is 78.4 µM (active).
As for `CC(C)[C@@H]1CC[C@@H](C)C[C@H]1O`, the call in assay [14], in [15], in assay [1] and in assay [2] was inactive.
As for `OCC(CO)(CBr)CBr`, the molecule was classed as inactive in assay [4], in assay [1], in assay [2], in [5], in assay [6] and in [7]. Further, the molecule was called inactive in assay [8], in assay [9], in assay [10], in [11], in [12] and in assay [13].
On to `CCCCCCCCCCCCOC(=O)c1cc(O)c(O)c(O)c1`, for which the AC50 in assay [3] was 53.4 µM (active). Further, the result in assay [1], in [2] and in assay [5] was inactive.
`CN(Cc1cnc2nc(N)nc(N)c2n1)c1ccc(C(=O)N[C@@H](CCC(=O)O)C(=O)O)cc1`: the molecule was called inactive in [14], in [15], in [16], in assay [1] and in assay [2].
`Oc1c(Cl)cc(Cl)cc1Sc1cc(Cl)cc(Cl)c1O`: the outcome in assay [4], in assay [1], in assay [2], in assay [5], in [6] and in assay [7] was inactive. Besides, the call in assay [9], in assay [11] and in [12] was inactive. Also, the values for the AC50 in assay [8], in [10] and in [13] were 9.08 µM (active), 7.11 µM (active) and 5 µM (active), respectively.
Regarding `O=C(c1ccccc1)c1ccccc1`, the molecule was classed as inactive in assay [14], in assay [15], in assay [16], in assay [1], in assay [2] and in assay [5].
With `CCCCc1ccc2ccccc2c1S(=O)(=O)O`, the call in assay [15] and in assay [16] was inactive.
`O=C(O)C(F)(F)OC(F)(F)C(F)(F)OC(F)(F)C(F)(F)OC(F)(F)C(F)(F)C(F)(F)C(F)(F)F`: the AC50 in [3] was 24.6 µM (active).
In the case of `O=S(=O)(O)c1ccccc1`, the outcome in [1] and in assay [2] was inactive.
For the molecule `Oc1ccc(Cc2ccccc2O)cc1`, the results for the AC50 in [4] and in assay [6] were 0.00292 µM (active) and 0.0236 µM (active), respectively. Further, the molecule was classed as inactive in assay [7], in assay [8], in assay [9], in [10], in [11] and in assay [12]. The molecule was called inactive in assay [13].
With `CCC(C)c1ccccc1O` (centres undefined), the results for the AC50 in assay [4], in [6] and in assay [10] were 2.06 µM (active), 2.44 µM (active) and 7.61 µM (active), respectively. The outcome in assay [1], in assay [2], in [5], in assay [7], in assay [8] and in [9] was inactive. The molecule was called inactive in assay [11], in [12] and in assay [13].
Turning to `O=P(O)(O)CCC(F)(F)C(F)(F)C(F)(F)C(F)(F)C(F)(F)C(F)(F)C(F)(F)C(F)(F)F`, in assay [3], the AC50 was 182 µM (active).
On to `CCCCCc1ccc(O)cc1`, for which the AC50 in assay [14] was 31.9 µM (active); in assay [15], 39.1 µM (active). The outcome in assay [16] was inactive.
Turning to `CC(O)COc1ccccc1` (centres undefined), the molecule was classed as inactive in [14], in assay [15], in assay [16], in [1], in assay [2] and in [5].
Turning to `CC(=O)Nc1ccc(O)cc1`, the call in assay [14], in [4], in assay [1], in assay [2], in assay [5] and in [6] was inactive. Also, the molecule was classed as inactive in [7], in assay [8], in [10], in assay [11], in [12] and in [13].
Consider `O=C1NS(=O)(=O)c2ccccc21`, for which the AC50 was 0.00978 µM (active) in assay [4] and 0.003 µM (active) in assay [6]. Moreover, the outcome in [1], in assay [2], in assay [5], in assay [7], in assay [8] and in assay [9] was inactive. Moreover, the outcome in assay [10], in assay [11], in [12] and in assay [13] was inactive.
As to `COc1cc([N+](=O)[O-])ccc1N`, the molecule was classed as inactive in assay [14] and in assay [16].
`COc1cc(OC)nc(NC(=O)NS(=O)(=O)Nc2ccccc2C(=O)N(C)C)n1`: the result in assay [1] and in assay [2] was inactive.
For `CCCCC=O`, the molecule was called inactive in [4], in assay [1], in [2], in assay [5], in assay [6] and in assay [7]. The result in assay [8], in assay [9], in [10], in assay [11], in [12] and in [13] was inactive.
Take `Cc1cc(C(=C2C=CC(=Nc3ccc(S(=O)(=O)O)cc3)C=C2)c2ccc(Nc3ccc(S(=O)(=O)O)cc3)cc2)cc(S(=O)(=O)O)c1N`: the outcome in [14] and in assay [16] was inactive.
On to `Nc1ccc(O)c(C(=O)O)c1`, for which the outcome in assay [1] and in assay [2] was inactive.
